# Measurements reported in PubChem BioAssay AID453 (PCMD, 2006).
# Hit rate of the full screen: of about 63,000 compounds, about 75 (0.1%) were called active. This is one part of a sample in which actives are shown more often than they occur. Unmarked numbers belong to inactive results. Rule as the data show it: active = inhibition above about 21%; inactive = the rest.
# Target: Cathepsin B (Homo sapiens) (UniProt P07858)
# Experiment: blockers of cathepsin B proteolysis – biochemical, fluorogenic substrate, primary screen (AID 453);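 also: 0% = enzyme with no compound and 100% = no enzyme blank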
# Conditions: purified cathepsin B, fluorescence, active compounds read high,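 tested at 10 µM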
row,SMILES,inhibition
1,N#CCSc1nc2ccccc2c(=O)n1-c1ccccc1,5.09%
2,c1ccc(CCC2=NCCn3cccc32)cc1,4.22%
3,Cc1cc(NC(=O)CSc2nnc(-c3ccc(Cl)s3)o2)no1,1.24%
4,O=C(CN1CCOCC1)Nc1ccc(NC(=O)CN2CCOCC2)c(Cl)c1,1.81%
5,O=c1c(F)cn(C2CCCO2)c(=O)n1Cc1ccccc1Cl (stereo unspecified),-1.02%
6,Cc1ccc(-c2nn(-c3ccccc3)cc2CN(Cc2ccccc2)C(=O)CCC(=O)O)o1,-3.71%
7,CC(C)(C)n1nnnc1C(c1cccs1)N(Cc1cccnc1)CC1CCCO1 (stereo unspecified),3.9%
8,CCCC(=O)N1CCc2[nH]c3ccccc3c2C1,0.39%
9,COCCn1c(SCC(=O)Nc2cc(Cl)ccc2OC)nc2c(c1=O)SC(C)C2 (stereo unspecified),-1.89%
10,CCOC(=O)CCc1c(C)c2ccc(OCc3nn[nH]n3)c(C)c2oc1=O,1.69%
11,CCOc1cc(C(=O)Nc2ncccn2)cc(OCC)c1OCC,-3.7%
12,CCOC(=O)N1CCC(NC(=O)CCc2cn(C)c3ccccc23)CC1,-2.17%
13,O=CN1CCN(C2CC(=O)N(c3ccc4c(c3)OCO4)C2=O)CC1 (stereo unspecified),-5.45%
14,CC(Sc1nncn1C)C(=O)Nc1ccccc1-c1ccccc1 (stereo unspecified),-1.58%
15,O=C(C1=C(O)C(=O)N(Cc2ccccc2)C1c1cccnc1)c1ccco1 (stereo unspecified),-2.37%
16,CCCCOC(=O)Nc1nccs1,2.38%
17,Cc1ccc(CC2CC(=O)N(c3ccc4c(c3)OCCO4)C2=O)cc1 (stereo unspecified),3.98%
18,CC(C)C(=O)N1CCN(c2nc(-c3ccccc3)c3c(c2C#N)CC(C)(C)OC3)CC1,1.01%
19,Cc1ccsc1CNn1cnnc1SCc1ccccc1F,2.13%
20,CCOc1cc(-c2conc2N)cc(OCC)c1OCC,0.88%
21,COc1ccccc1CNC(=O)CCCNS(=O)(=O)c1cccc2nsnc12,3.57%
22,Cc1noc(/C=C/N(C)C)c1S(=O)(=O)N1CCCC(C(=O)NCc2ccco2)C1 (stereo unspecified),4.93%
23,CC(=O)N(CN1C(=O)C2CC=CCC2C1=O)c1cccc(Cl)c1 (stereo unspecified),-3.62%
24,CC(=O)C1=C(O)C(=O)N(c2ccc(S(N)(=O)=O)cc2)C1c1ccccc1F (stereo unspecified),-1.52%

row,SMILES,inhibition
1,O=C(OCC(O)C(O)COC(=O)c1ccccc1)c1ccccc1 (stereo unspecified),0.46%
2,COc1ccc(C(=O)Nc2ccc3c(c2)OCO3)cc1OC,1.65%
3,Cc1cccc(N2CCN(C(=O)C3CCN(S(=O)(=O)c4cnc[nH]4)CC3)CC2)c1C,44.5% (active)
4,Cc1ccc(NC(=O)NCC(c2cccnc2)N2CCOCC2)cc1 (stereo unspecified),-2.73%
5,CSc1nsc(SC)c1NC(=O)OC1CCCCC1,2.76%
6,CCOC(=O)c1c(NC(=O)CSc2nnc(CN3CCOCC3)n2C)sc2c1CCCC2,-0.13%
7,CC(Sc1nncs1)C(=O)NCc1ccc2c(c1)OCO2 (stereo unspecified),-5.21%
8,CN(CCC#N)c1ncnc2scc(-c3ccccc3)c12,-3.88%
9,N#Cc1c(N)n(CCOC(=O)c2ccc(Cl)cc2)c2nc3ccccc3nc12,0.87%
10,CCCCNc1nc2c(c(=O)n(C)c(=O)n2C)n1Cc1cccc(OC)c1,0.69%
11,Cc1ccc(NC(=O)CSc2nnc(-c3cnccn3)n2Cc2ccco2)cc1C,3.51%
12,COc1ccc(-c2cc(C(=O)NC(C(=O)O)C(C)C)c(C)o2)cc1OC (stereo unspecified),5.71%
13,CC(C)Oc1ccc(C(=O)Nc2cc(=O)n(C)c(=O)n2C)cc1,-1.53%
14,COCCN(C(=O)CCC(=O)Nc1ccccn1)C(C(=O)NCCC(C)C)c1ccc(OC)cc1 (stereo unspecified),-1.72%
15,CCCSC1=C(C#N)C(c2ccccc2C)C(C(=O)OC)C(=O)N1 (stereo unspecified),-3.07%
16,Cc1ccc(NC(=O)CN(C)S(=O)(=O)c2cnc[nH]2)cc1C,3.83%
17,Cc1cc(NC(=O)Nc2ccccc2)n(-c2ccccc2)n1,0.02%
18,CCN(CC)CCCNC(=O)c1cc(-c2cccc(Cl)c2)on1,4.03%
19,Cc1ccccc1C(OCC(O)CN1CCCCC1CCO)c1ccccc1 (stereo unspecified),2.98%
20,CCCCSc1nc2c(c(=O)n1CC)SC(C)C2 (stereo unspecified),-3.44%
21,COc1cccc(N2CCN(C(=O)C3CCCN(S(=O)(=O)c4cnc[nH]4)C3)CC2)c1 (stereo unspecified),-4.17%
22,CCOc1cccc(-c2nn3c(-c4ccccn4)nnc3s2)c1,0.42%
23,Cc1ccccc1Nc1nnc(C)c(=O)[nH]1,-0.9%
24,CCn1c(COc2ccccc2)nnc1SCC(=O)Nc1ccc2c(c1)OCCO2,1.14%

row,SMILES,inhibition
1,O=C1N=C(N2CCOCC2)CS1,3.2%
2,Cc1ccccc1-c1ccc(Nc2ccc(C(=O)N3CCOCC3)cc2)nn1,6.18%
3,CC(C)OC(=O)c1sc2nc3c(cc2c1N)C(=O)CCC3,1.67%
4,Fc1ccc(Br)cc1/C=N/n1cnnc1,3.66%
5,CC1=C2C(=O)OC(c3ccoc3)C2(C)CCC1 (stereo unspecified),0.12%
6,Cc1cc(=O)oc(C)c1C(=O)NC1CC(C)(C)NC(C)(C)C1,5.11%
7,CC(C)OC(=O)C(C#N)c1nc2ccccc2nc1N1CCN(Cc2ccc3c(c2)OCO3)CC1 (stereo unspecified),0.39%
8,COc1ccc2c(c1)C(C)=CC(C)(C)N2C(=O)CNCc1ccc2c(c1)OCO2,0.73%
9,CCOc1ccc2c(c1)cc(CN(C(=O)CC)C1CCCCC1)c1nnnn12,10.1%
10,Cc1cc(N=CC2=C(O)CCCC2=O)no1,-1.03%
11,O=C(Nc1ccccc1)c1cccnc1Nc1ccccc1,-3.06%
12,O=C1Nc2ccccc2C12Nc1ccccc1S2 (stereo unspecified),-3.59%
13,O=C(CN(CC1CCCO1)C(=O)CNS(=O)(=O)c1ccccc1)NCc1ccccc1 (stereo unspecified),6.19%
14,CCCCC(=O)Nc1ccc(C(=O)NCCCn2ccnc2)cc1,-0.94%
15,COc1ccc(CCNC(=O)CSc2nnc(-c3cccc(F)c3)o2)cc1OC,1.18%
16,CCOC(=O)C1CCCN(C(=O)C2CCN(c3nnc(-n4cccc4)s3)CC2)C1 (stereo unspecified),5.94%
17,Cc1nonc1NC(=O)c1ccccc1Br,-1.31%
18,O=C(COC(=O)C12CC3CC(CC(C3)C1)C2)NCc1ccco1,-3.05%
19,CC(C)c1nc(-c2ccccn2)no1,-4.78%
20,CCOC(=O)N1CCN(CC(=O)n2c(C)c(C)c3ccccc32)CC1,-1.09%
21,Cc1cc2cc(CN(Cc3cccs3)Cc3nnnn3CC3CCCO3)c(=O)[nH]c2cc1C (stereo unspecified),4.13%
22,CCOc1ccccc1C(=O)NCc1ccco1,-3.58%
23,COC(=O)Nc1nc2ccc(Sc3ccccc3)cc2[nH]1,4.96%
24,Cc1ccc(C(C(=O)NC2CCCCC2)N(C(=O)c2csnn2)C2CC2)o1 (stereo unspecified),4.47%

row,SMILES,inhibition
1,COc1cc(C2C(C(=O)c3ccc(C)o3)=C(O)C(=O)N2CCc2ccccc2)ccc1O (stereo unspecified),4.77%
2,CCCCN=C(N)/C(C(=O)OCC)=C(\O)c1ccc(OC)cc1,-2.85%
3,N#CCCN(CCC#N)c1nnc(-c2ccccc2)s1,1.65%
4,CCOc1ccccc1C1NC(=O)NC(C)=C1C(=O)OCc1ccco1 (stereo unspecified),2.19%
5,Cc1ccc(-n2c(Cc3cccs3)nnc2SCC(=O)OC(C)C)cc1,11.1%
6,O=C(Nc1ccc2c(c1)nc1n2CCCCC1)c1cc(S(=O)(=O)N2CCOCC2)ccc1Cl,-1.57%
7,Cc1cccc(N2C(=O)SC(N(CC(=O)O)c3cccc(C)c3)C2=O)c1 (stereo unspecified),8.43%
8,COc1ccc(CCNC(=O)CSc2nnc(CNC(=O)c3cccs3)o2)cc1OC,1.4%
9,CC(C)c1nc(N2CCOCC2)c(C#N)c2c1COC(C)(C)C2,1.28%
10,COc1ccc(/C(O)=C2/C(=O)C(=O)N(CCCN(C)C)C2c2ccccc2)cc1OC (stereo unspecified),0.7%
11,Nc1nonc1-c1nc2ccccc2n1CCC(=O)O,7.32%
12,C/C(=C(\C#N)C(=O)NCCCN1CCOCC1)N(C)C,2.66%
13,COc1c(O)cccc1-c1nnn(CCC(=O)OCC(=O)c2ccccc2)n1,0.08%
14,CN(C)/C=C1\C=C(c2ccccc2)OC1=O,6.09%
15,COc1ccc(Cc2nnnn2CC(=O)O)cc1,-2.08%
16,CCOc1ccc(NC(=O)CCC(=O)n2nc(C)cc2C)cc1,8.67%
17,CCCC(=O)N1c2ccc(-c3csc(N)n3)cc2CC1C (stereo unspecified),1.69%
18,O=C(CN1CCN(c2ncc(C(F)(F)F)cc2Cl)CC1)Nc1ccc2c(c1)OCO2,10.7%
19,Cc1ccc(C(=O)NCC(=O)O)cc1S(=O)(=O)N1CCCCC1,6.73%
20,COc1ccc(CCNC(=O)C2CCCN(Cc3nc(-c4cccc(Cl)c4)oc3C)C2)cc1OC (stereo unspecified),3.18%
21,OCc1nc(CO)n(Cc2ccccc2)n1,5.1%
22,O=C(CSc1nnc2ccccn12)c1ccccc1,8.89%
23,CC1(C)CC(=O)C(C2=NC(C)(C)Cc3ccccc32)=C(O)C1,0.19%
24,O=C1c2cccc3cccc(c23)N1CN1CCN(c2ccccn2)CC1,2.14%
